# Laboratory results: the supplement of paper PMC11732987, “Enantioselective OTUD7B fragment discovery through chemoproteomics screening and high-throughput optimisation” (Communications Chemistry, 2025)
# Unmarked numbers belong to inactive results.
# Tests used:
# Experiment in all cases: log2 ratio of Biotin-Ahx-Ub-VS probe labelling (fragment/DMSO); higher = less target engagement (more negative = stronger competition), active = hit call of the paper (q ≤ 0.05, log2 ratio ≤ -1)
# Conditions in all cases: compound concentration: 200 uM; treatment time: 3 h
# [1] = molecular target: T1, ALG13 (UniProt Q9NP73)
# T1 sequence (whole entry): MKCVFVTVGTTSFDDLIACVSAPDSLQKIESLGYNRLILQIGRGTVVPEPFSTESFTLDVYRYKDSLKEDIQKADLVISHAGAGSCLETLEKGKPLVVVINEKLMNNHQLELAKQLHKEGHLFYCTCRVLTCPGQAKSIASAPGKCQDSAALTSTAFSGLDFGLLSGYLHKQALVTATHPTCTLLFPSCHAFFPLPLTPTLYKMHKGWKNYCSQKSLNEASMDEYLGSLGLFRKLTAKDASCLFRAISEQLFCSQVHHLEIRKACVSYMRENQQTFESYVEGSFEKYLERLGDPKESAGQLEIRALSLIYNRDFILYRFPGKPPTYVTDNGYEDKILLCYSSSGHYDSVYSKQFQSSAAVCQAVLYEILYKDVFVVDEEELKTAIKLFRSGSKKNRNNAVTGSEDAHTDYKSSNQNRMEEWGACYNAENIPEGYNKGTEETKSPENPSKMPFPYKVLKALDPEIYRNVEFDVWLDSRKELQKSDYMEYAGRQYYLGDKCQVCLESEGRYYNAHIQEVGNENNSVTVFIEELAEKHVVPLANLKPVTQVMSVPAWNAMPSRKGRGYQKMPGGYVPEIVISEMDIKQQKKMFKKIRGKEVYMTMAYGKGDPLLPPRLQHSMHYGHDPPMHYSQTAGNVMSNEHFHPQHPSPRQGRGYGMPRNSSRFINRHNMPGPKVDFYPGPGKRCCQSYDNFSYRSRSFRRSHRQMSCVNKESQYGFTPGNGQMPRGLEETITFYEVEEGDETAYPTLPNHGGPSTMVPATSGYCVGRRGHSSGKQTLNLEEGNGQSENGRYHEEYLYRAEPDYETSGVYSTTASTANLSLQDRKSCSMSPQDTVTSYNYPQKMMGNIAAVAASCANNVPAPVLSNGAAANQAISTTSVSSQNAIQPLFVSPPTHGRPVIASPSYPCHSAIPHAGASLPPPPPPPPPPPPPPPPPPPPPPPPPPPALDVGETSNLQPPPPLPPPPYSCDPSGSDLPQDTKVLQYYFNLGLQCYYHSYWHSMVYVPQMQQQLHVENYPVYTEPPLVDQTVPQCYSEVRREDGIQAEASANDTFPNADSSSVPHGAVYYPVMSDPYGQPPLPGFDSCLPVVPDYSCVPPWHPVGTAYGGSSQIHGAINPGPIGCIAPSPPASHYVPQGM
# In short: (§1)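 Average log2 ratios of fragment over vehicle were obtained by unpaired t-test from global-median-normalised Spectronaut label-free quantities. Proteins with ≥2 unique peptides were included. HEK293T lysate (495 µg per sample) was treated in triplicate with fragment at 200 µM or vehicle for 3 h, then with Biotin-Ahx-Ub-VS at 0.5 µM final for 1 h, and labelled DUBs were NeutrAvidin-enriched and run by diaPASEF LC-MS/MS.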
# [2] = molecular target: ATXN3 (UniProt P54252)
# In short: as §1
# [3] = molecular target: T2, BAP1 (UniProt Q92560)
# T2 sequence (whole entry): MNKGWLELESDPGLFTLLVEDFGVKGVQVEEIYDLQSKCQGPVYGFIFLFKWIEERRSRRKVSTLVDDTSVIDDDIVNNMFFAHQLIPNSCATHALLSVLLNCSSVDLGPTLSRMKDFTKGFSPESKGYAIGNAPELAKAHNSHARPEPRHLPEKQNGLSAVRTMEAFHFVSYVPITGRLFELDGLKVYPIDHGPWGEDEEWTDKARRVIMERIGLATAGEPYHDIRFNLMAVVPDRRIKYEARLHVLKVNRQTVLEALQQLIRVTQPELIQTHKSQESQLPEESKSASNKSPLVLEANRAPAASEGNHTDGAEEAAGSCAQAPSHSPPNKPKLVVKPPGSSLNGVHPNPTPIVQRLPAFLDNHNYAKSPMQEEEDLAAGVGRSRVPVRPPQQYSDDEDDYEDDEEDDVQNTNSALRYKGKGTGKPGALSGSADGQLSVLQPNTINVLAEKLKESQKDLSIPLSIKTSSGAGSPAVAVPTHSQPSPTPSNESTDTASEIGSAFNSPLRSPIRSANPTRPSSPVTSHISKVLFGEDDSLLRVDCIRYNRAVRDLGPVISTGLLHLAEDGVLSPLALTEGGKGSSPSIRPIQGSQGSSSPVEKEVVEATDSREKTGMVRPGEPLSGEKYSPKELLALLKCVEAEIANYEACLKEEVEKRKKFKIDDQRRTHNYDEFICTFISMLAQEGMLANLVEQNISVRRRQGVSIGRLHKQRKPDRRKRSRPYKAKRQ
# In short: as §1
# [4] = molecular target: EIF3F (UniProt O00303)
# In short: as §1
# [5] = molecular target: EIF3H (UniProt O15372)
# In short: as §1
# [6] = molecular target: T3, FAM105A (UniProt Q9NUU6)
# T3 sequence (whole entry): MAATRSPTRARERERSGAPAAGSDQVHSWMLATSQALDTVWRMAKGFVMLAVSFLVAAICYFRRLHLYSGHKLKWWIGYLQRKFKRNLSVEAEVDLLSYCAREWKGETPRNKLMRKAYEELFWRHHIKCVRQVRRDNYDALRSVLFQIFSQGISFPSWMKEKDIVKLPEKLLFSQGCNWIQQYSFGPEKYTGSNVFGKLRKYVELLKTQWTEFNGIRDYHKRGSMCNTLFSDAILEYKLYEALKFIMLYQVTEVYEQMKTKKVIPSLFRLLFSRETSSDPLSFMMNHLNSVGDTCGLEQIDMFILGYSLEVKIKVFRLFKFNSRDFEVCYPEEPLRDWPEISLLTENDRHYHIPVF
# In short: as §1
# [7] = molecular target: OTUB1 (UniProt Q96FW1)
# In short: as §1
# [8] = molecular target: T4, OTUD4 (UniProt Q01804)
# T4 sequence (whole entry): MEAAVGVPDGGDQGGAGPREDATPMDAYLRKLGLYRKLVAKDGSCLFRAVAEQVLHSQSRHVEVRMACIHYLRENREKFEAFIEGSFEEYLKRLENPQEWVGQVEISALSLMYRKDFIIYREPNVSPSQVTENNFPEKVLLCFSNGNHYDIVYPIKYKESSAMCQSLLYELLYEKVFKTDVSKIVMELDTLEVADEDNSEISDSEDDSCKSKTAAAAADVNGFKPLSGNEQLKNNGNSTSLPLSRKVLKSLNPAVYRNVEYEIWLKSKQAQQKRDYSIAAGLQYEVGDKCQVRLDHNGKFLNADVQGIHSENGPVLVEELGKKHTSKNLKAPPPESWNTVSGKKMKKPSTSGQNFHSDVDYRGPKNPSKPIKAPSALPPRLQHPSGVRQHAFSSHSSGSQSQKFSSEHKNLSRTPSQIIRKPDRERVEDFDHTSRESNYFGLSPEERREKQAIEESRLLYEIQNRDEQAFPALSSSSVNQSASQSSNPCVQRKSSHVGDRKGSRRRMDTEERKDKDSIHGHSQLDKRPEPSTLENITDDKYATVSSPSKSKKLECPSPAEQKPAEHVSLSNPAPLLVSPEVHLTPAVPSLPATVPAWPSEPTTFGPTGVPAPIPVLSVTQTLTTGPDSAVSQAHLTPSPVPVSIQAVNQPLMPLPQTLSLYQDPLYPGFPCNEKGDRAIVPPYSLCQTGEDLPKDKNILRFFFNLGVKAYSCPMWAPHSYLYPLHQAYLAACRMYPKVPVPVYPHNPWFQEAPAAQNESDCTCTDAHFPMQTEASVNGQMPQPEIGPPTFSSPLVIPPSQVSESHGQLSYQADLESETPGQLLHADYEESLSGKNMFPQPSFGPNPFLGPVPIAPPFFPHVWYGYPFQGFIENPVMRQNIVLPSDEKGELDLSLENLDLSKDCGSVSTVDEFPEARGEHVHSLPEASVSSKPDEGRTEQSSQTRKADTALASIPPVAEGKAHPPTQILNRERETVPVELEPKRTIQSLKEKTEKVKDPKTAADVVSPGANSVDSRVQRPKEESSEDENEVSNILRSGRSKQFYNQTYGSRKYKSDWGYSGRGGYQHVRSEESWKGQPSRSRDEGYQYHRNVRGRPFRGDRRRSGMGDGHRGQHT
# In short: as §1
# [9] = molecular target: T5, OTUD5 (UniProt Q96G74)
# T5 sequence (whole entry): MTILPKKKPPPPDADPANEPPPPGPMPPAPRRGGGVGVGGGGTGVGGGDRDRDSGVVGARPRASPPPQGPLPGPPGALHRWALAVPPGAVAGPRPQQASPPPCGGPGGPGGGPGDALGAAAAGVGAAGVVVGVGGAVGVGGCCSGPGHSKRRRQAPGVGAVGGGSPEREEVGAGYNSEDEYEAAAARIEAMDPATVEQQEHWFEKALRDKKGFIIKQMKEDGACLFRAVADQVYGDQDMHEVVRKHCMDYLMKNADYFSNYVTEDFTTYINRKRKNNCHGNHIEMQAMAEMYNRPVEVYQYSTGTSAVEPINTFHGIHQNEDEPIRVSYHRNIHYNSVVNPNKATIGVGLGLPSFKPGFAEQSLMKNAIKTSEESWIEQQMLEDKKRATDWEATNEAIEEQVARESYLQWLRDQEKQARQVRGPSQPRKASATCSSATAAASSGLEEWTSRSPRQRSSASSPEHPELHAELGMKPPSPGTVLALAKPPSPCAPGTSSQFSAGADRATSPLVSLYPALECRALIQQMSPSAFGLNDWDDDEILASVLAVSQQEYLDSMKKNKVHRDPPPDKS
# In short: as §1
# Chain of EIF3F (O00303 whole entry): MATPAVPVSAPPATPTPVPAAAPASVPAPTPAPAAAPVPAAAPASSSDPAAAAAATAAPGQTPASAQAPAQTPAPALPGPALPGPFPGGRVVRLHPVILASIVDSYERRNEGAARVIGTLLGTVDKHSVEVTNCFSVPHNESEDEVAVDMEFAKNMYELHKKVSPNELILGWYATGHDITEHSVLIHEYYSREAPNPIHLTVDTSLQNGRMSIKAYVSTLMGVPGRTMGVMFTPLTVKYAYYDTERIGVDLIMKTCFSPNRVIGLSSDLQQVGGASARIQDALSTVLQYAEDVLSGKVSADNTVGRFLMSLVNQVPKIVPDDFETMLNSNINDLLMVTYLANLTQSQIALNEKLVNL
# Chain of EIF3H (O15372 whole entry): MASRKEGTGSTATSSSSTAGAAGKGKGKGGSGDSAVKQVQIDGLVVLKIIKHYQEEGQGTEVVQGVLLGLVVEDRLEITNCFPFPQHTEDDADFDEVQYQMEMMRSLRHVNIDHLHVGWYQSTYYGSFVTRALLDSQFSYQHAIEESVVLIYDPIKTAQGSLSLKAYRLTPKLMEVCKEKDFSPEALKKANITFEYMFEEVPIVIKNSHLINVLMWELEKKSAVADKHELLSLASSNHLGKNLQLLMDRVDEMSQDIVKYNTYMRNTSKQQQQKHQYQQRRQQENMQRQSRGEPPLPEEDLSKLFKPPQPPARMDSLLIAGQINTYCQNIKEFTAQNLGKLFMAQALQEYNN
# Chain of OTUB1 (Q96FW1 whole entry): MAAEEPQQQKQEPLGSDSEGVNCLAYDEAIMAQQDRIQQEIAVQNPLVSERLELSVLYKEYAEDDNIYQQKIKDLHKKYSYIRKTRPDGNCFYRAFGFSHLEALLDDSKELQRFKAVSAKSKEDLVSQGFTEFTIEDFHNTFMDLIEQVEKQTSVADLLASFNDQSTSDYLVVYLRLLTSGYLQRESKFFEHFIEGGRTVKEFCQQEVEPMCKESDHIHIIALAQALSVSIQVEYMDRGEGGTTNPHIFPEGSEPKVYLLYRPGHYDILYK
# Chain of ATXN3 (P54252 whole entry): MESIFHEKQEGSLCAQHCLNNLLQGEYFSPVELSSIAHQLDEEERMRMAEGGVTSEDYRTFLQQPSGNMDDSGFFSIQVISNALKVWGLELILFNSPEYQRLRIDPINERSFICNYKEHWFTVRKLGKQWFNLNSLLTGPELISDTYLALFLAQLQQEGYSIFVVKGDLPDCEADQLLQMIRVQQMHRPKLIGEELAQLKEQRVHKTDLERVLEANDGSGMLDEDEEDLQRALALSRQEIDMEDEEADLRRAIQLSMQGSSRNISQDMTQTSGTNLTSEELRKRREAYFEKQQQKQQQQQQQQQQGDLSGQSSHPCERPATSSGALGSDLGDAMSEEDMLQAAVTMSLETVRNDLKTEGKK
smiles,measurement,setting,value
CN1c2ccccc2C(NC(=O)CCl)CS1(=O)=O (centres undefined),log2 ratio of Biotin-Ahx-Ub-VS probe labelling,[1],-0.325
same,log2 ratio of Biotin-Ahx-Ub-VS probe labelling,[2],-0.142
same,log2 ratio of Biotin-Ahx-Ub-VS probe labelling,[3],-2.33 (active)
same,log2 ratio of Biotin-Ahx-Ub-VS probe labelling,[4],-0.327
same,log2 ratio of Biotin-Ahx-Ub-VS probe labelling,[5],0.0135
same,log2 ratio of Biotin-Ahx-Ub-VS probe labelling,[6],0.147
same,log2 ratio of Biotin-Ahx-Ub-VS probe labelling,[7],-0.0194
same,log2 ratio of Biotin-Ahx-Ub-VS probe labelling,[8],-1.65 (active)
same,log2 ratio of Biotin-Ahx-Ub-VS probe labelling,[9],-0.14
